The values that follow come from PubChem BioAssay (NCATS).

Unmarked numbers belong to inactive results. Records with an inconclusive call do not appear. Active and inactive are the calls of the source. Unless noted, the call rests on the fitted dose curve; in most records, active means well fitted curve in either direction with a large enough effect (not every such curve was filed as active); inconclusive means small, poorly fitted or top-dose-only effect, or another doubt; inactive means flat fitted curve, though single readings scatter.

Experiment [1] deals with Lysosomal acid glucosylceramidase (Homo sapiens) (UniProt P04062). The experiment can be described thus: Glucocerebrosidase-p2 (AID 348; in the data active means potency below about 10 µM; further: potency means the concentration at half of the fitted maximal effect). The note with it: purified GBA, blue fluorogenic substrate, 40 min. The procedure, abridged: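 Normal human glucocerebrosidase (0.2 nM) with blue fluorogenic substrate (80 uM final) in citrate/phosphate pH 5.9 with 10mM sodium taurocholate, 0.01% tween-20; 40 min RT, NaOH/glycine stop; fluorescence Ex 365/Em 440; AC50 from a titration from 0.6 nM upwards.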

The nature of experiment [2]: AP1 Signaling Pathway (AID 357).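 Further: ME-180 reporter cells stimulated with EGF at its EC50 level; on the % scale 0 is the no-effect control and ±100 the full control effect.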 Particulars: ME-180 AP-1-bla reporter, EGF-induced, beta-lactamase ratio, 5 h; at 7.69 µM (top of the series) unless noted. The procedure, abridged:
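In this screen, ME-180 cells in Opti-MEM with 0.5% dialyzed FBS received EC50 EGF and compound titrations for 5 h. AP-1 reporter beta-lactamase was detected via CCF4 ratio, giving AC50 for positive and negative modulators.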

Experiment [3] is described as follows: Stat Signaling Pathway (AID 446).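 Further: ME-180 cervical cancer cells given 40 pM IL-6 alongside compound; SIE-controlled beta-lactamase reporter measured as 460/530 nm FRET emission ratio; on the % scale 0 is the no-effect control and ±100 the full control effect.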 The note with it: ME-180 (cervical carcinoma) SIE beta-lactamase reporter, IL-6 stimulated, 5 h; at 7.69 µM (top of the series) unless noted. The procedure, abridged: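 Emission at 460 and 530 nm (excitation 405 nm) reports SIE-controlled beta-lactamase in ME-180 cells. Cells received compound with 40 pM IL-6 for 5 hrs at 37 C; data scaled between 300 pM IL-6 and 125 nM JAK-inhibitor controls.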

In experiment [4] the target is Glucocorticoid receptor (Homo sapiens) (UniProt P04150). The experiment can be described thus: GR-GFP Redistribution (AID 450;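 active means compounds whose dose series gives a full or clear partial fitted curve of increased nuclear translocation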; further: potency means the concentration at half of the fitted maximal effect). The note with it: U2OS GR-GFP nuclear translocation, laser cytometry, 2 h.
The target of experiment [5] is Mitogen-activated protein kinase 10 (Mus musculus) (UniProt Q61831). Put plainly: JNK3 AlphaScreen Assay (AID 530).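 Further: kinase came from lysate of stimulated human HepG2 cells; signal reports phosphorylation of biotinylated GST-cJun 1-79 at Ser73 with 10 µM ATP; on the % scale 0 is the no-effect control and ±100 the full control effect.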 Particulars: JNK3 lysate, c-Jun phosphorylation; series mostly up to 57.1 µM. An outline of the steps: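 Kinase buffer: 20 mM Tris-HCl pH 7.6, 10 mM MgCl2, 1 mM DTT, 0.1 mM Na3VO4, 0.01% Tween-20; ATP 10 uM. Substrate biotin-GST-cJun(1-79), enzyme from activated HepG2 lysates. Detection by Ser73 phospho-antibody AlphaScreen.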
(In general: Alpha assays give light when donor and acceptor beads are brought close together.)

The target of experiment [6] is 3',5'-cyclic-AMP phosphodiesterase 4B (Homo sapiens) (UniProt Q07343). Put plainly: qHTS Assay for Inhibitors of PDE-IV (AID 607; active means well fitted activation curve with a large enough effect in the main read-out, with a control signal flat, not every such curve was filed as active; further: % of control where 0% means no effect). The note with it: HEK293 ACTOne CNG channel cells, membrane potential fluorescence; series mostly up to 22.9 µM. The procedure, abridged:
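The readout is membrane depolarisation from a cAMP-sensing CNG channel, detected with a potential dye at ex 535/em 590. Cells were HEK293-derived (endogenous PDE-IV) at 1000 cells/well, titrated up to 22.9 uM final.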

The target in experiment [7] is Glucocorticoid receptor (Homo sapiens) (UniProt P04150). The experiment can be described thus: GR-EFC Redistribution (AID 451; calls by dose curve; further: potency means the concentration at half of the fitted maximal effect). Particulars: CHO-K1 GR-EFC translocation, beta-gal luminescence, 2 h. The procedure, abridged: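 Translocation of GR-ED fusion to nuclear EA restores b-gal, read by luminescence after 1 h room-temperature detection. Engineered CHO-K1 biosensor cells, 1,000/well, exposed 2 h at 37 C to titrations up to 46 uM final.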

For experiment [8], the target named is Cytochrome P450 2D6 (Homo sapiens) (UniProt P10635). The experiment can be described thus: qHTS Assay for Inhibitors and Substrates of Cytochrome P450 2D6 (AID 891; active means well fitted inhibition curve with a large enough effect; further: potency means the concentration at half of the fitted maximal effect; nearly all actives have a fitted effect of over 60% in size). Particulars: recombinant CYP2D6, luciferin-ME EGE luminescence; series mostly up to 11.4 µM. The procedure, abridged: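 Luminescent read-out of luciferin formed by 5 nM human CYP2D6 demethylating 30 uM Luciferin-ME EGE (Km level) over 60 min at room temperature after NADPH regeneration addition. Data normalized to full inhibition by 1.43 uM quinidine.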
For orientation: Quantitative high-throughput screening tests each substance at several concentrations.

For experiment [9], the target named is Cytochrome P450 1A2 (Homo sapiens) (UniProt P05177). Put plainly: p450-cyp1a2 (AID 410; calls by dose curve; further: potency means the concentration at half of the fitted maximal effect;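 on activity change, negative = inhibition: -100% = full effect of reference inhibitor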). The note with it: recombinant CYP1A2, luciferin-ME demethylation, luminescence; series mostly up to 11.4 µM. An outline of the steps:
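Read-out is luminescence from luciferin produced by CYP1A2 demethylation of Luciferin-ME (100uM, at Km). Detection reagent stopped the 60 min NADPH-dependent reaction; signals were normalized to 57 uM furafylline.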

The nature of experiment [10]: NFAT Signaling Pathway (AID 444).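 Further: carbachol stimulus at about its EC50 of 1 µM final; on the % scale 0 is the no-effect control and ±100 the full control effect.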 Particulars: Jurkat NFAT-bla M1, carbachol, beta-lactamase ratio, 5 h; at 7.69 µM (top of the series) unless noted. The procedure, abridged:
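Read-out: CCF4 FRET ratio (460 nm/530 nm) after 1 h RT dye loading, used for %activity and AC50 from titration series. Cells: Jurkat NFAT-β-lactamase/M1 line, treated with compound plus 1 uM carbachol for 5 h, 37 °C.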

Experiment [11] has as its target Cytochrome P450 2C19 (Homo sapiens) (UniProt P33261). Put plainly: qHTS Assay for Inhibitors and Substrates of Cytochrome P450 2C19 (AID 899; active means well fitted inhibition curve with a large enough effect; further: potency means the concentration at half of the fitted maximal effect; nearly all actives have a fitted effect of over 60% in size). The note with it: recombinant CYP2C19, luciferin-H EGE luminescence; series mostly up to 11.4 µM. The procedure, abridged:
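Luminescence readout of luciferin formed from 10uM Luciferin-H EGE (KM level) by 5 nM CYP2C19 in 50mM KPO4. 60 min NADPH-driven reaction at 37C after 10 min compound preincubation; data scaled to 57uM ketoconazole inhibition.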

Glucocorticoid receptor (Homo sapiens), sequence (P04150 whole entry, looked up, the tested form may be a part): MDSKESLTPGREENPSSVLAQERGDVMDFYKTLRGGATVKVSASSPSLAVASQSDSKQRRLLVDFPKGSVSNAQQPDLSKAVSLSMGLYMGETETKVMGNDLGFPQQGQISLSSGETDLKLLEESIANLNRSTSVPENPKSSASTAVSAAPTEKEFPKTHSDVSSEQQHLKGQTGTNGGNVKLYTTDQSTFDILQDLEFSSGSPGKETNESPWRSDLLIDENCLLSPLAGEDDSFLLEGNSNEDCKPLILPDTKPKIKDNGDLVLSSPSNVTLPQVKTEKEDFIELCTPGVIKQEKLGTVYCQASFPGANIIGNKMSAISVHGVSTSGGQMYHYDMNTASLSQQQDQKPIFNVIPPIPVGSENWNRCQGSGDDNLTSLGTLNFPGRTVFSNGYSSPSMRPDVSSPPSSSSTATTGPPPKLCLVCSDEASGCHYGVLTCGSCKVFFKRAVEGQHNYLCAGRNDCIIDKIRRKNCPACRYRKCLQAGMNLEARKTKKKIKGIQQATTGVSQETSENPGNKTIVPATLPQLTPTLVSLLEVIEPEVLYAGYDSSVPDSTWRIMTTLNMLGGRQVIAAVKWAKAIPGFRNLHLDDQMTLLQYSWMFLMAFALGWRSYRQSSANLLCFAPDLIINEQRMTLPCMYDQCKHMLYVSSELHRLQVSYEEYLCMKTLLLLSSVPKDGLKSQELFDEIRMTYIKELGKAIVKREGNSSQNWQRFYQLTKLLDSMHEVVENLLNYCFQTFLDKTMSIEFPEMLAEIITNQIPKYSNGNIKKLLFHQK
3',5'-cyclic-AMP phosphodiesterase 4B (Homo sapiens), sequence (Q07343 whole entry, looked up): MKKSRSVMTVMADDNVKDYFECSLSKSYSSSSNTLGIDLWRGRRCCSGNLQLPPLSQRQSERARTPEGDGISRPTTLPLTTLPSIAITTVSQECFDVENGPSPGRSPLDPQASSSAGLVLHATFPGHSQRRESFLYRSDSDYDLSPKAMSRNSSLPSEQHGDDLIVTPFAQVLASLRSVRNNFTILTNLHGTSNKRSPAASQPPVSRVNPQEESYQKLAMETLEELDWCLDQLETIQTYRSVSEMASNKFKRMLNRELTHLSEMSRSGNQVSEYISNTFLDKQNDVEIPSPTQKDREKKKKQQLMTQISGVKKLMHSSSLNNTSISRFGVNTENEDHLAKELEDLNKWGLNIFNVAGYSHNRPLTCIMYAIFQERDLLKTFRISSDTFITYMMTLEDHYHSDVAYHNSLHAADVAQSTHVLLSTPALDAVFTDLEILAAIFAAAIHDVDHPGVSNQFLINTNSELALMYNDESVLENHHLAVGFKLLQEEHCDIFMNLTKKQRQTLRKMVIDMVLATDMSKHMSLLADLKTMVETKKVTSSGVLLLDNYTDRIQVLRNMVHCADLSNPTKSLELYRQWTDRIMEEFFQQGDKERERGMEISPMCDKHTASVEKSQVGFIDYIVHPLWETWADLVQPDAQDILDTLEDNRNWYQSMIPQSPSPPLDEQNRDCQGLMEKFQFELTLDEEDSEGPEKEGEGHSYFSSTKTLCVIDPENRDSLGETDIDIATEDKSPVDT
Lysosomal acid glucosylceramidase (Homo sapiens), sequence (P04062 whole entry, looked up): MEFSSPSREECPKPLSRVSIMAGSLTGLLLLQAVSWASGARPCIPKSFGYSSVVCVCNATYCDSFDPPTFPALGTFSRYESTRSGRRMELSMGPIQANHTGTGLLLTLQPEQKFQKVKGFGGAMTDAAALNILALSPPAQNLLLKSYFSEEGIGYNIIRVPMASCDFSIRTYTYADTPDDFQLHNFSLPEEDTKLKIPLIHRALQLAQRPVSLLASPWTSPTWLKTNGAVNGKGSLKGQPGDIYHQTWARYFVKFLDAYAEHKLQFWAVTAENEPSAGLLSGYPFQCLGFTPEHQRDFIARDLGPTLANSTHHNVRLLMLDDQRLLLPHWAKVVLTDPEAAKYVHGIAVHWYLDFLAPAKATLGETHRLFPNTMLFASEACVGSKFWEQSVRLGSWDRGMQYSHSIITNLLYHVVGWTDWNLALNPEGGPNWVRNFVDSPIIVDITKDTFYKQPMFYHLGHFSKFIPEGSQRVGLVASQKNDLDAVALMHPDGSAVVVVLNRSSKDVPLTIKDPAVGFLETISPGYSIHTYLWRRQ
Cytochrome P450 1A2 (Homo sapiens), sequence (P05177 whole entry, looked up): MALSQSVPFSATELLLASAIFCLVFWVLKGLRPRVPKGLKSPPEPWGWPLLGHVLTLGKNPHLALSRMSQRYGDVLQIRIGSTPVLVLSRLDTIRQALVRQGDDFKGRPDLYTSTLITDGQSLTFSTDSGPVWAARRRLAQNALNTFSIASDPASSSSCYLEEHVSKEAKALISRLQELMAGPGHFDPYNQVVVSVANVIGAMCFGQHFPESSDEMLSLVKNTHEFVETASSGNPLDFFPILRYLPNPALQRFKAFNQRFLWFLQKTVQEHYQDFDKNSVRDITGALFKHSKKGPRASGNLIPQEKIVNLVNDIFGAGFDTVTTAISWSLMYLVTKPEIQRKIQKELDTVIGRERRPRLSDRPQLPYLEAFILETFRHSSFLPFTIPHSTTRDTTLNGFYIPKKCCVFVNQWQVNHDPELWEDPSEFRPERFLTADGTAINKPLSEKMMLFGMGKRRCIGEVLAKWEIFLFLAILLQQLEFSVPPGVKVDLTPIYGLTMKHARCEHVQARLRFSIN
Cytochrome P450 2C19 (Homo sapiens), sequence (P33261 whole entry, looked up): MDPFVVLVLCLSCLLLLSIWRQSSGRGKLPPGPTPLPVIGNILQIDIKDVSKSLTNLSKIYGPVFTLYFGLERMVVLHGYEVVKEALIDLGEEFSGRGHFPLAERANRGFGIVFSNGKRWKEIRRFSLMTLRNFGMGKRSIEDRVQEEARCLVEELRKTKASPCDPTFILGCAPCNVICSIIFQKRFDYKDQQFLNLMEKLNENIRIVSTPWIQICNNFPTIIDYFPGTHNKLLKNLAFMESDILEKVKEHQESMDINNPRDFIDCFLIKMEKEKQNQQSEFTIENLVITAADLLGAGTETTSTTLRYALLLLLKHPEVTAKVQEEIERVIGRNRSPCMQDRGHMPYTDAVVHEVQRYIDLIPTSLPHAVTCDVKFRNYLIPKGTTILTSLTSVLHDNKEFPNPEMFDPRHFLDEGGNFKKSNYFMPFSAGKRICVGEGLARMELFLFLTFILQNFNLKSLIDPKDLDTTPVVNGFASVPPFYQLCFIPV
Cytochrome P450 2D6 (Homo sapiens), sequence (P10635 whole entry, looked up): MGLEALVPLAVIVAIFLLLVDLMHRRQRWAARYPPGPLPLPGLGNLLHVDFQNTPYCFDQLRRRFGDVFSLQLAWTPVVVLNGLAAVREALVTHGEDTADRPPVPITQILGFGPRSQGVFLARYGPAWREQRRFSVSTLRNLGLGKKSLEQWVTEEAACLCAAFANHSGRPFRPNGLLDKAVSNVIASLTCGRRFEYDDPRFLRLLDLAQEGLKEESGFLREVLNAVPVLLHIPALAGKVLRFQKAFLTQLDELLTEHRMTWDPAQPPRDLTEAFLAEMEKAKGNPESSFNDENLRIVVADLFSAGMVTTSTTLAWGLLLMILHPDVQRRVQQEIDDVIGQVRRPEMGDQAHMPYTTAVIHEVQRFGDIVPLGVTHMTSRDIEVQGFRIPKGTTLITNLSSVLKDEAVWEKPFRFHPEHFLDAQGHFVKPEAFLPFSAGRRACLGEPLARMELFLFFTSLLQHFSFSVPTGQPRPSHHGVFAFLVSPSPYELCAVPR

With `COc1ccc(C[C@@H]2C(=O)N[C@H](C)C(=O)N(C)[C@@H]3C(=O)N(C)[C@@H](Cc4ccc(O)c(c4)Oc4ccc(cc4)[C@H]3O)C(=O)N[C@@H](C)C(=O)N[C@H](C)C(=O)N2C)cc1`, the Potency in [1] was over 11.4 µM; in experiment [4], over 46 µM. For the same compound, the activity change, negative = inhibition in experiment [2] is -121% (active); in experiment [5], 3.04% [at 11.4 µM]. Moreover, in [3], the activity, negative = inhibition was -105% (active). For the same compound, in [6], the compound was called inactive.

For the compound `O=S(=O)(Nc1nccs1)c1ccc([As](=O)(O)O)cc1`, the Potency was over 11.4 µM in experiment [1], over 46 µM in experiment [4] and over 9.22 µM in experiment [7]. Also, the activity change, negative = inhibition in [2] is 4.77%; in [5], 2.72% [at 11.4 µM]. Further, the activity, negative = inhibition in experiment [3] was 10.3%. In addition, the result in experiment [6] was inactive.

Consider `c1nc(N2CC2)c2cnn([C@@H]3CCCCO3)c2n1`, for which the Potency in experiment [1] was over 11.4 µM; in experiment [4] it was over 46 µM; in experiment [7], over 9.22 µM. The activity change, negative = inhibition is 5.4% in [2] and 0.68% [at 11.4 µM] in [5]. The activity, negative = inhibition in [3] is -5.16%. The outcome in experiment [6] was inactive.

In the case of `COC1=C(C)C(=O)c2c(c(COC(N)=O)c3n2C[C@@H]2[C@@H]3N2C)C1=O` (stereo partly drawn), the Potency in experiment [1] is over 11.4 µM; in experiment [4], over 46 µM; in [7], over 9.22 µM; in experiment [8], 1.58 µM (active). The activity change, negative = inhibition in experiment [5] is -0.1% [at 11.4 µM]. In addition, the compound was classed as inactive in experiment [6].

On to `CSc1ccc2c(c1)c(CCN)c(C)n2Cc1ccccc1Cl`, for which the Potency in [1] is over 11.4 µM; in experiment [4], over 46 µM; in experiment [7] it was over 9.22 µM. Further, the activity change, negative = inhibition in [2] is 16.6%; in experiment [5] it was -5.61% [at 11.4 µM]. The activity, negative = inhibition in experiment [3] was -2.31%. Besides, the result in [6] was inactive.

With `C[C@H]1CC[C@@]2(NC1)O[C@@H]1C[C@@H]3[C@@H]4CC=C5C[C@@H](O)CC[C@]5(C)[C@@H]4CC[C@]3(C)[C@H]1[C@@H]2C`, the Potency in [1] was over 11.4 µM; in experiment [4], over 46 µM; in [7] it was over 9.22 µM. Further, the Potency entry in experiment [9] was “inactive”. The activity change, negative = inhibition in experiment [10] was 24.2%; in experiment [5] it was -0.366% [at 11.4 µM]. Also, the activity, negative = inhibition in experiment [3] was 7.42%. For the same compound, in [6], the compound was called inactive.

Regarding `Cc1ccc(S(=O)(=O)O[C@H]2CN3CCC2CC3)cc1`, the Potency in experiment [1] was over 11.4 µM; in experiment [4], over 46 µM; in experiment [7] it was over 9.22 µM. Moreover, the activity change, negative = inhibition in experiment [2] was 10.6%; in experiment [5] it was 5.42% [at 11.4 µM]. Besides, the activity, negative = inhibition in [3] was -1.72%. Besides, in [6], the compound was called inactive.

Turning to `O=C(O)CN1CCN(CC(=O)O)CC(=O)[O][Hg][O]C(=O)C1`, the Potency was 0.199 µM (active) in [1], 3.16 µM (active) in experiment [8] and 0.794 µM (active) in experiment [11]. Also, the values for the activity change, negative = inhibition in [2] and in [5] were 18.9% and -1.36% [at 11.4 µM], respectively. In addition, in [3], the activity, negative = inhibition was 1.17%. In addition, the result in experiment [6] was inactive.

Consider `CSC([N-]/N=C/c1cccc(C)n1)=[S]=[Cu].CS[C@H]([S-])[N-]/N=C/c1cccc(C)n1`, for which the Potency is over 11.4 µM in experiment [1]; 0.631 µM (active) in experiment [9]; over 46 µM in [4]; over 9.22 µM in [7]; 0.199 µM (active) in [11]. The activity change, negative = inhibition in [10] is -102% (active); in experiment [5], -6.87% [at 11.4 µM]. For the same compound, in experiment [6], the result was inactive.
